According to the supplement of paper PMC4840960:
Where a name gives a salt, the structure may show the parent alone.

Each compound was assayed on E18 rat cortical neuron-glia co-culture (assay: myelination (MBP fiber length per Olig2+ nucleus), % of 1 µM DAPT response (DMSO = 0) (% of DAPT); higher = more myelination, active = 50 or more). Conditions: 1 µM; treatment time: 8 days (DIV5-DIV13).
Summary of the method: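 Myelination, expressed as continuous straight MBP fiber length per Olig2+ nucleus, was normalised to 0.1 % DMSO as 0 and a 1 µM positive control as 100. The cultures were primary E18 rat cortical co-cultures dissociated with papain and plated at 20,000 cells/well on poly-d-lysine/laminin-coated 96-well plates. They received library compounds at 1 or 5 µM in myelination medium between DIV5 and DIV13. Analysis covered four 10X fields per well in duplicate wells after 4 % paraformaldehyde fixation and immunostaining for MBP and Olig2 with DAPI.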

myelination, inactive:
Brc1c(NC2=NCCN2)ccc2nccnc12 [Brimonidine] -13.9
C[C@@H]1C[C@H]2[C@@H]3C[C@H](F)C4=CC(=O)C(Cl)=C[C@]4(C)[C@@]3(F)[C@@H](O)C[C@]2(C)[C@@]1(O)C(=O)CO [Halometasone hydrate] -20.7
Clc1ccc2c(c1)CCc1cccnc1C2=C1CCNCC1 [Desloratadine] -12.9
COC(=O)C1=C(C)NC(C)=C(C(=O)OCCN(C)Cc2ccccc2)C1c1cccc([N+](=O)[O-])c1 (centres undefined) [Nicardipine] -8.17
Nc1c2c(nc3ccccc13)CCCC2 [Tacrine] -9.65
CC(C)(C#N)c1cc(Cn2cncn2)cc(C(C)(C)C#N)c1 [Anastrozole] -5.96
CCCCCCNC(=O)n1cc(F)c(=O)[nH]c1=O [Carmofur] -30.6
C[C@](N)(Cc1ccc(O)c(O)c1)C(=O)O [Methyldopa] 22.3
CNS(=O)(=O)Cc1ccc2[nH]cc(CCN(C)C)c2c1 [Sumatriptan] -5.51
OC(CCN1CCCC1)(c1ccccc1)C1CCCCC1 (centres undefined) [Procyclidine] -4.99
Cc1noc(NS(=O)(=O)c2ccc(N)cc2)c1C [Sulfisoxazole] -3.97
CN1[C@@H](CC(=O)c2ccccc2)CCC[C@H]1C[C@H](O)c1ccccc1 [Lobeline] 2.9
CC[N+](C)(C)c1cccc(O)c1 [Edrophonium] -6.47
Cc1onc(-c2c(Cl)cccc2Cl)c1C(=O)N[C@@H]1C(=O)N2[C@@H]1SC(C)(C)[C@@H]2C(=O)O [Dicloxacillin] 5.21
CC1=Nc2ccc(Cl)cc2S(=O)(=O)N1 [Diazoxide] 5.81
CC(C)(C(=O)O)c1ccc(C(O)CCCN2CCC(C(O)(c3ccccc3)c3ccccc3)CC2)cc1 (centres undefined) [Fexofenadine] 0.24
CN1CCc2cc(Cl)c(O)cc2C(c2ccccc2)C1 (centres undefined) -8.8
Clc1ccccc1C(c1ccccc1)(c1ccccc1)n1ccnc1 [Clotrimazole] 7.64
COc1ccc(/C=C/C(=O)Nc2ccccc2C(=O)O)cc1OC [Tranilast] -12.7
CN(C)CCc1c[nH]c2ccc(Cn3cncn3)cc12 [Rizatriptan] -15
NC(=O)N1c2ccccc2C=Cc2ccccc21 [Carbamazepine] 2.28
COc1cc(C(=O)NS(=O)(=O)c2ccccc2C)ccc1Cc1cn(C)c2ccc(NC(=O)OC3CCCC3)cc12 [Zafirlukast] -12.3
O=C(O)c1cccnc1 [Niacin] 9.03
CCCc1nc2c(C)cc(-c3nc4ccccc4n3C)cc2n1Cc1ccc(-c2ccccc2C(=O)O)cc1 [Telmisartan] -7.37
Cc1ccc(-c2cc(C(F)(F)F)nn2-c2ccc(S(N)(=O)=O)cc2)cc1 [Celecoxib] -5.22
COc1ccc([C@@H]2Sc3ccccc3N(CCN(C)C)C(=O)[C@@H]2OC(C)=O)cc1 [Diltiazem] -10.1
CNC(=C[N+](=O)[O-])NCCSCc1ccc(CN(C)C)o1 [Ranitidine] -19.6
CCCc1nc(C(C)(C)O)c(C(=O)O)n1Cc1ccc(-c2ccccc2-c2nnn[nH]2)cc1 [Olmesartan] -32.2
NS(=O)(=O)c1cc(C2(O)NC(=O)c3ccccc32)ccc1Cl (centres undefined) [Chlorthalidone] 18.9
O=C1Nc2ccccc2/C1=C1/Nc2ccccc2C1=O [Indirubin] -4.48
CNCC[C@@H](Oc1ccccc1C)c1ccccc1 [Atomoxetine] -18.6
C[C@]12CCC(=O)C=C1CC[C@@H]1[C@@H]2[C@@H](O)C[C@@]2(C)[C@H]1CC[C@]2(O)C(=O)COC(=O)CCC(=O)O [Cortisol succinate] 0.996
C#C[C@]1(O)CC[C@H]2[C@@H]3CCC4=CC(=O)CC[C@@H]4[C@H]3CC[C@@]21C [Norethindrone] -8.89
OCCOCCN1CCN(C(c2ccccc2)c2ccc(Cl)cc2)CC1 (centres undefined) [Hydroxyzine pamoate salt] -6.65
O=S(=O)(O)CCS [Mesna] 1.33
CN1CCN(C2=Nc3cc(F)ccc3Cc3ccccc32)CC1 [Fluperlapine] 6.96
COc1cc(/C=C/c2ccc(O)cc2)cc(OC)c1 [Pterostilbene] -13.8
NS(=O)(=O)c1cc2c(cc1Cl)NCNS2(=O)=O [Hydrochlorothiazide] -8.91
N=C(N)N [Guanidine] -7.42
